Hit rate of the full screen: of about 16,000 compounds, about 5,100 (32%) were called active. Roughly 25% stayed inconclusive and do not appear here. The call rests on the fitted dose curve; in most records, active means well fitted curve in the direction sought with a large enough effect; inconclusive means small, poorly fitted or top-dose-only effect, or effect the other way; inactive means no such curve, though single readings can be large or run the other way. The list shows a part of the results.
Target: Cytochrome P450 3A4 (Homo sapiens) (UniProt P08684)
Assay: Cytochrome panel assay with activity outcomes
Conditions: recombinant CYP, pro-luciferin dealkylation, luminescence, p450-cyp3a4; series mostly up to 57.1 µM; activity, negative = inhibition: at the top concentration
On the % scale 0 is the no-effect control and ±100 the full control effect.

Chain of Cytochrome P450 3A4 (Homo sapiens) (P08684 whole entry, looked up): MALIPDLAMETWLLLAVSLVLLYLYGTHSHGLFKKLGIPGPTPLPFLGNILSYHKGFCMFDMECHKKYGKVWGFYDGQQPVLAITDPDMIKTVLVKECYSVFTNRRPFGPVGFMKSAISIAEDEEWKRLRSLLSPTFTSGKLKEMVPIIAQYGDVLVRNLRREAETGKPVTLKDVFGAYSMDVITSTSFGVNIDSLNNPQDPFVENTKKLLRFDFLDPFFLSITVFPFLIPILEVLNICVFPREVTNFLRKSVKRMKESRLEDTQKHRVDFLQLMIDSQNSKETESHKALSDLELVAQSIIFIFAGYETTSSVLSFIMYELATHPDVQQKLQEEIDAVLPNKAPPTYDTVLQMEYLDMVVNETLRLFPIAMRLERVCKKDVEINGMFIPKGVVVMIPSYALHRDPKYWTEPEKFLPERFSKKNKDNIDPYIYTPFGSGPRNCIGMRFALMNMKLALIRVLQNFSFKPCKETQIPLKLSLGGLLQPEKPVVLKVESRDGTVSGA

activity, negative = inhibition, inactive:
CC(C)=CC(=O)Nc1nnc(C(C)C)s1 15.7% [at 2.29 µM], COc1ccccc1-c1cc(NCc2cnc(C)cn2)ncn1 -29.9%, CCCc1c(OCCCOc2ccc(OCC(=O)O)cc2)ccc(CC=O)c1O -13.9%, O=c1[nH][nH]cc1C=Nc1ccccc1O -5.56% [at 11.4 µM], COc1ccc(N2C(N)=NC(N)=NC2(C)C)cc1 8.11%, Cc1c(C(=O)Nc2ccc(OCc3ccccc3)cc2)cccc1[N+](=O)[O-] 15.6%, O=C(Cn1cc(C(F)(F)F)ccc1=O)N1CCN(S(=O)(=O)c2ccccc2)CC1 -26.5% [at 11.4 µM], COCCCN=CC1=C(O)CC(C)(C)CC1=O 3.18%, NC(N)=NC(=O)c1nc(Cl)c(N2CCCCCC2)nc1N -23.3%, O=C(NCCCc1ccccc1)c1cccs1 -26.4%, OCCN=C1CCCc2c1[nH]c1ccc(Br)cc21 -11%, CSc1c(-c2ccccc2)nc2ccc(Cl)cc2c1C(=O)O 7.66%, NC(=O)c1ccc(C2SCC(=O)N2Cc2ccccc2)cc1 (centres undefined) 8.69%, COCCCN1C(=O)C(=O)/C(=C(/O)c2ccc(OC(C)C)c(C)c2)C1c1ccncc1 (centres undefined) -21.3%, O=C(c1ccco1)N1CCN(c2cc(=O)n(C3CCCCC3)c(=O)[nH]2)CC1 -12.1%, COCCN1CN=C(Nc2nc3ccccc3o2)NC1 -6.81%, CCCCn1c(SC(C)C(N)=O)nc2cc(C(=O)OC)ccc2c1=O (centres undefined) -24%

AC50, active:
COc1ccccc1-c1cncnc1NCc1cccnc1 0.501 µM, Cc1cc(C(=O)CSc2nnc(N)s2)c(C)n1CCc1ccc(F)cc1 0.316 µM, COc1ccc(Oc2ncc3ncc(=O)n(Cc4cccs4)c3n2)cc1 3.16 µM, CCCNC(=O)OC[C@@H]1O[C@H](CCO/N=C2\c3cc(OC)ccc3O[C@H](c3cccc(OC)c3)[C@H]2O)C=C[C@@H]1Oc1ccc(OC)cc1 5.01 µM, COc1ccc(-n2c(=O)c(C)nc3cncnc32)cc1 5.01 µM, CCOc1cc2[nH]c(=O)n(CCCC(=O)NCc3ccc(OC)cc3)c(=O)c2cc1OCC 2.51 µM, Cc1ccc(S(=O)(=O)Nc2nc(C)c(NC(=O)Nc3ccc(Cl)cc3Cl)s2)cc1 15.8 µM, CS(=O)(=O)c1ccc(Cn2c3c(c4cc(F)cc(F)c42)CCC[C@H]3CC(=O)O)cc1 39.8 µM, Cc1ccc2[nH]c3c(c2c1)CN(C(=O)CN1c2ccc(F)cc2CCC1C)CC3 (centres undefined) 8.91 µM, Cc1ccccc1-n1nc2c(c1NC(=O)c1c(-c3ccccc3Cl)noc1C)CSC2 1.12 µM, O=c1oc2ccccc2cc1-c1csc(NN=C2CCCCC2)n1 3.98 µM, CCOC(=O)c1[nH]c2cc(OC)c(OC)cc2c1NC(=O)c1ccc2c(c1)OCO2 7.94 µM
